# Laboratory results: the supplement of paper PMC6411743
# ± gives the standard deviation of the averaged measurements. About 6,200 targets were measured; listed, in parts, are those with the largest changes and a random draw of the rest.
# Tests used:
# Experiment in all cases: NP40-soluble protein abundance relative to vehicle (solubility fold change) (ratio); higher = more soluble protein in presence of AMP-PNP
# A0A087WUT6|O60841 = target: T1, A0A087WUT6|O60841 (UniProt O60841)
# T1 sequence (whole entry): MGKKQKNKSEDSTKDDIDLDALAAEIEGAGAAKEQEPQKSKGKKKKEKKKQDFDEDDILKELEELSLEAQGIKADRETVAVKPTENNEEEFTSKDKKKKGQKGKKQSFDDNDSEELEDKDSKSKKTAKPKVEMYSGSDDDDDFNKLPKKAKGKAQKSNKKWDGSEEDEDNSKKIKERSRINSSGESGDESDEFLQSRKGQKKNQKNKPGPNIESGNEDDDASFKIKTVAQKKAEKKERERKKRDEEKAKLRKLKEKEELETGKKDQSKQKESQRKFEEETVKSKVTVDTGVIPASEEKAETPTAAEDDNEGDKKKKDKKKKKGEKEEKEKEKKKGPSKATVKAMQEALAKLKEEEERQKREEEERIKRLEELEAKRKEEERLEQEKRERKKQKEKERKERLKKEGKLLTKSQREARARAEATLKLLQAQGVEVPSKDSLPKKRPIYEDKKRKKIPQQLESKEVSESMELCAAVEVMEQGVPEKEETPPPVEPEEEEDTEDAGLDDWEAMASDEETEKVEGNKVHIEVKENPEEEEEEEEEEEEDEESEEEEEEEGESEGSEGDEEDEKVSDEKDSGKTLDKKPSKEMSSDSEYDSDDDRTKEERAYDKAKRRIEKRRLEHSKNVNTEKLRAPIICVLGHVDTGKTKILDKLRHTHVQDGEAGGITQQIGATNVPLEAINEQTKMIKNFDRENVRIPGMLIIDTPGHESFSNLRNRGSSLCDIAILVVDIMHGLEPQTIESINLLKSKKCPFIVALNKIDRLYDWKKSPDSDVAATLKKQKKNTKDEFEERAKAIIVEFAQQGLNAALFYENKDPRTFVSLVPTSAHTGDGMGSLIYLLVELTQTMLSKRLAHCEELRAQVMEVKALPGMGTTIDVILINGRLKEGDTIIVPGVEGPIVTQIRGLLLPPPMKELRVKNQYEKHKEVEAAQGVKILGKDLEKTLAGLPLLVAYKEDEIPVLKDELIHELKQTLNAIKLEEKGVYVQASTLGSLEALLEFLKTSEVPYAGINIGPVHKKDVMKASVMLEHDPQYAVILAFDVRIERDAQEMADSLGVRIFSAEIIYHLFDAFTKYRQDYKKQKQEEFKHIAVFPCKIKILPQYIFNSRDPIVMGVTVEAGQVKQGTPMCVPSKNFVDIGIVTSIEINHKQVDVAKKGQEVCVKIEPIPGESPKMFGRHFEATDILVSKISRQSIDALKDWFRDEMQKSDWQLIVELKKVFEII
# Method in brief: (§1)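 Across three independent experiments, values are fold changes against the detergent-processed vehicle for each replicate, based on vsn-normalised intensities. The samples were Jurkat crude lysate treated with eight concentrations (0.1 to 10 mM) for 10 min at room temperature and then 3 min at 37 °C. Lysate was solubilised with 0.8% NP40 and benzonase, ultracentrifuged, and the supernatant analysed by TMT-labelled LC-MS/MS.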
# [1] = target: T2, A0A087WUU7|Q96GX5|Q96GX5-3|Q96GX5-2 (UniProt Q96GX5)
# T2 sequence (whole entry): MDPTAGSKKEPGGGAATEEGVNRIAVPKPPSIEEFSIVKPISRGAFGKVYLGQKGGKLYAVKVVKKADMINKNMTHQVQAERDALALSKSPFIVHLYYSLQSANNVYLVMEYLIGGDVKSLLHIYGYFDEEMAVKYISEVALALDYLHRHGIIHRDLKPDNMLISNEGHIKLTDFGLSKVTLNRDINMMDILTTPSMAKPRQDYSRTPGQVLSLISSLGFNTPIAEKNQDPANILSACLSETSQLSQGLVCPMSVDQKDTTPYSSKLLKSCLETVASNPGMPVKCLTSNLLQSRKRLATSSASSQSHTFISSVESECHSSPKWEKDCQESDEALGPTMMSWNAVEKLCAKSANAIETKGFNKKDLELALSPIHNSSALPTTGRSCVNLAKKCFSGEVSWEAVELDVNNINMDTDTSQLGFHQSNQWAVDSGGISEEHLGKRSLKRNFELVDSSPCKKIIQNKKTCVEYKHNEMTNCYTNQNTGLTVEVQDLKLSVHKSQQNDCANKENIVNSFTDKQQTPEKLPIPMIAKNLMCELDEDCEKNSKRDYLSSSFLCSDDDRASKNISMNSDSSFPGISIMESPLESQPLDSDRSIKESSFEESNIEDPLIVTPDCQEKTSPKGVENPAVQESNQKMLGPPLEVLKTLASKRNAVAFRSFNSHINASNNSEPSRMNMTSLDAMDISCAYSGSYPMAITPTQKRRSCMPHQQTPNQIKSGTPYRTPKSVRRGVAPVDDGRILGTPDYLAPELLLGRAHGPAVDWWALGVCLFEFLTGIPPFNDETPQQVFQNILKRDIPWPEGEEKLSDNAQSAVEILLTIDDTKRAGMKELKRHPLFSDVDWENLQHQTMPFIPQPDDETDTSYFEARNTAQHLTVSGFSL
# Method in brief: as §1
# [2] = target: T3, A0A087WV73|P46087|P46087-2|P46087-4 (UniProt P46087)
# T3 sequence (whole entry): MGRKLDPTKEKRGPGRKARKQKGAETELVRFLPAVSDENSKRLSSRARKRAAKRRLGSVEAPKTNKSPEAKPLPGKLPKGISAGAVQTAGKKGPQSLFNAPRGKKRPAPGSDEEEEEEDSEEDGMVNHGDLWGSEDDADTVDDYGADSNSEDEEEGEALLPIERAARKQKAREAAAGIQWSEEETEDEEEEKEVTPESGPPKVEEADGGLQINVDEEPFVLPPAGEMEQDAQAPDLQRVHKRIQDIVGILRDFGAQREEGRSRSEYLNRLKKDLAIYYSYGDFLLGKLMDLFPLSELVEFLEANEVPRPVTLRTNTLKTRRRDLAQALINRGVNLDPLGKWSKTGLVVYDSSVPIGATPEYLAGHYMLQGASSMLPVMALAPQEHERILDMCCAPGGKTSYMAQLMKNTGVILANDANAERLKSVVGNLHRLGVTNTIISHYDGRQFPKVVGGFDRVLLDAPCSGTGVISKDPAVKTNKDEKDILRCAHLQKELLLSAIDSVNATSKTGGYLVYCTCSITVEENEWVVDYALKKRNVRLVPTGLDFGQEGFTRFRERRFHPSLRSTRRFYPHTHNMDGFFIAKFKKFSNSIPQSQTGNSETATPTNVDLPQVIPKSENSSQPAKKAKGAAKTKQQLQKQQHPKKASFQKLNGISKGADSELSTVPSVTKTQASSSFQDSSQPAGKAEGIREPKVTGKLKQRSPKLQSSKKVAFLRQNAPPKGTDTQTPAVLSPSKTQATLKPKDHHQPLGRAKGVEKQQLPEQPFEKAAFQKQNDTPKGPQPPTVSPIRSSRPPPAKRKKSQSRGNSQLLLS
# Method in brief: as §1
# A0A087WW88|Q9UQN3 = A0A087WW88|Q9UQN3 (UniProt Q9UQN3)
# Sequence of A0A087WW88|Q9UQN3 (Q9UQN3 whole entry, one chain of several): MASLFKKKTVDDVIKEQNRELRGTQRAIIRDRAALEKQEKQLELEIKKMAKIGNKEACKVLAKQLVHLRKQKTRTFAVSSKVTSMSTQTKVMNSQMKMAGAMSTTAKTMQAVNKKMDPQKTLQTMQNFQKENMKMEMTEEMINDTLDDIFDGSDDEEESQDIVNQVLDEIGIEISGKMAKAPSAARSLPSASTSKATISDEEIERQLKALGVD
# Method in brief: as §1
# A0A087WWS1|Q96FV9 = target: T4, A0A087WWS1|Q96FV9 (UniProt Q96FV9)
# T4 sequence (whole entry): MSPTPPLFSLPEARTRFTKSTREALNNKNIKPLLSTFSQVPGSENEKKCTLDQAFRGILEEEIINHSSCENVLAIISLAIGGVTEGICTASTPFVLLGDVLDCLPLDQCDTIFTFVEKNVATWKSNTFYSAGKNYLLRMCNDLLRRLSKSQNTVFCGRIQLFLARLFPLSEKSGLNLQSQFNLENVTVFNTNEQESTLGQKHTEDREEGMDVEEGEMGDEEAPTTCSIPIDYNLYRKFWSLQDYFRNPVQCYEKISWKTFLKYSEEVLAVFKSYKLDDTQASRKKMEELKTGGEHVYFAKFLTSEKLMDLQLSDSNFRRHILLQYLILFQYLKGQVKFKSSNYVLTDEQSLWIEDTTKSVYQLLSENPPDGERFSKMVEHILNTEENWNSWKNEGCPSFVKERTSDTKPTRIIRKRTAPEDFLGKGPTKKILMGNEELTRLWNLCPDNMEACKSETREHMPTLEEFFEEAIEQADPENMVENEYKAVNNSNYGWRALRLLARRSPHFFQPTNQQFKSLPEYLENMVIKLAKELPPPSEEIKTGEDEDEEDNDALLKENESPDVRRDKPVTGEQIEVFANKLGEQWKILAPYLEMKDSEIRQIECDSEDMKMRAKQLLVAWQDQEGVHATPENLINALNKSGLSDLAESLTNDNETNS
# Method in brief: as §1
structure (smiles),measurement,setting,value
Nc1ncnc2c1ncn2[C@@H]1O[C@H](COP(=O)(O)OP(=O)(O)NP(=O)(O)O)[C@@H](O)[C@H]1O [adenylyl imidodiphosphate],NP40-soluble protein abundance,A0A087WUT6|O60841; concentration: 6mM,1.01 ± 0.033
same,NP40-soluble protein abundance,A0A087WUT6|O60841; concentration: 8mM,1.004 ± 0.0073
same,NP40-soluble protein abundance,A0A087WUT6|O60841; concentration: 10mM,0.997 ± 0.035
same,NP40-soluble protein abundance,[1]; concentration: 1mM,1.01 ± 0.02
same,NP40-soluble protein abundance,[1]; concentration: 2mM,1.07 ± 0.036
same,NP40-soluble protein abundance,[1]; concentration: 4mM,1.01 ± 0.044
same,NP40-soluble protein abundance,[1]; concentration: 6mM,0.976 ± 0.023
same,NP40-soluble protein abundance,[1]; concentration: 8mM,0.967 ± 0.011
same,NP40-soluble protein abundance,[1]; concentration: 10mM,0.991 ± 0.04
same,NP40-soluble protein abundance,[2]; concentration: 1mM,1.04 ± 0.038
same,NP40-soluble protein abundance,[2]; concentration: 2mM,1.12 ± 0.068
same,NP40-soluble protein abundance,[2]; concentration: 4mM,1.17 ± 0.05
same,NP40-soluble protein abundance,[2]; concentration: 6mM,1.28 ± 0.067
same,NP40-soluble protein abundance,[2]; concentration: 8mM,1.34 ± 0.094
same,NP40-soluble protein abundance,[2]; concentration: 10mM,1.43 ± 0.093
same,NP40-soluble protein abundance,A0A087WW88|Q9UQN3; concentration: 1mM,1.03 ± 0.024
same,NP40-soluble protein abundance,A0A087WW88|Q9UQN3; concentration: 2mM,1.03 ± 0.0098
same,NP40-soluble protein abundance,A0A087WW88|Q9UQN3; concentration: 4mM,1.03 ± 0.03
same,NP40-soluble protein abundance,A0A087WW88|Q9UQN3; concentration: 6mM,1.04 ± 0.018
same,NP40-soluble protein abundance,A0A087WW88|Q9UQN3; concentration: 8mM,1.03 ± 0.042
same,NP40-soluble protein abundance,A0A087WW88|Q9UQN3; concentration: 10mM,1.03 ± 0.014
same,NP40-soluble protein abundance,A0A087WWS1|Q96FV9; concentration: 1mM,1.35 ± 0.15
same,NP40-soluble protein abundance,A0A087WWS1|Q96FV9; concentration: 2mM,1.52 ± 0.22
same,NP40-soluble protein abundance,A0A087WWS1|Q96FV9; concentration: 4mM,1.64 ± 0.29
same,NP40-soluble protein abundance,A0A087WWS1|Q96FV9; concentration: 6mM,1.86 ± 0.46
same,NP40-soluble protein abundance,A0A087WWS1|Q96FV9; concentration: 8mM,1.96 ± 0.56
same,NP40-soluble protein abundance,A0A087WWS1|Q96FV9; concentration: 10mM,2.2 ± 0.76
